Records with an inconclusive call do not appear. Active and inactive are the calls of the source. The call rests on the fitted dose curve; in most records, active means well fitted curve in the direction sought with a large enough effect in the signal ratio, with a control signal flat (not every such curve was filed as active); inconclusive means small, poorly fitted or top-dose-only effect, or effect the other way, or a change in a side signal; inactive means no such curve, though single readings can be large or run the other way; the % refers to the signal ratio.
What follows are compounds tested against Tyrosine-protein phosphatase non-receptor type substrate 1 (Homo sapiens) + Leukocyte surface antigen CD47 (Homo sapiens) (UniProt P78324+Q08722) (assay: CD47-SIRPalpha protein protein interaction - LANCE assay qHTS validation (AID 1347057; further: 0% is about no effect)). Settings: Recombinant CD47-His / biotin-SIRPalpha, TR-FRET ratio; series mostly up to 38.3 µM; activity change, negative = inhibition: at the top concentration.
Text: SIRPalpha is a myeloid cell expressed immunomodulatory receptor that binds the tumor expressed immune checkpoint CD47. Therapeutic disruption of this interaction leads to immune-mediated tumor rejection. This assay was used to quantitate CD47-SIRPalpha binding biochemically and evaluate chemical libraries for novel CD47-SIRPalpha inhibitors. To recapitulate the biological interaction of CD47 and SIRPalpha, we designed expression constructs to produce their recombinant, soluble, extracellular interaction domains. CD47 was produced with an N-terminal 6His tag. SIRPalpha was produced with an N-terminal Avi-Tag for site-specific biotin incorporation. The CD47-SIRPalpha interaction was measured by TR-FRET using affinity tag linked reagents (anti-6His-Eu donor and streptavidin-APC acceptor). SIRPalpha without biotin incorporation was used as a positive control inhibitor.
PROTOCOL TABLE (as described by Miller, T. et al. 2019)
SEQUENCE No. (e.g., 1, 2, 3, etc.); […] (e.g., Cells, Incubation, Reagent, etc.); VALUE and DESCRIPTION.
1a. Reagent. 3 uL CD47-His (12.5 nM) and Anti-His Eu Donor reagent (3 nM) added to respective wells in Assay buffer; white/solid bottom high base, med bind 1536-well plates (Greiner 789075)
1b. Reagent. 2 uL Assay buffer negative control for background fluorescence
2. Reagent. 23 nL library compounds (7-pt, 1:4 intraplate titration series) or DMSO control transferred by Pin Tool
3. Centrifuge. Centrifuge plate for 30 s at 1000 RPM
4. Incubation.#Incubate reagents at room temperature for 30 min, protected from light
5. Reagent. 2 uL SIRPalpha-biotin (100 nM) in Assay buffer
6. Incubation.#Incubate reagents at room temperature for 30 min, protected from light
7. Reagent. 1 uL SAV-APC (26 nM) acceptor reagent added to respective wells
8. Centrifuge. Centrifuge plate for 30 s at 1000 RPM
9. Incubation. Incubate reagents at room temperature for 30 min, protected from light
10. Detector. Measure Top TR-FRET on EnVision (Eu/APC filter set); calculate ratio Ch1/Ch2
1. Assay buffer composition.#Phosphate buffered saline (PBS; 10 mM Phosphate, 137 mM NaCl, and 2.7 mM KCl; pH 7.4), 0.05% IGEPAL CA-630
2. 23nL of […] library compounds (7 plates) or DMSO vehicle control transferred to 9 Greiner white/solid bottom high base, TC plates in 7 interplate 1:5 titrations (see Yasgar, A. et al. 2008) with Pintool. Two of the 9 plates are DMSO-only in compound field at beginning and end of compound library-treated plates.
10. Detector settings#Mirror = LANCE/DELFIA Dual Enh; Ex. Filter = UV2[TRF] 320; Em. Filter = APC 665; 2nd Em. Filter = Europium 615; Measurement h = 6.5; Ex. light (%) = 100; Delay = 60 us; Window t = 100 us; No. Seq. windows = 1; Time between flashes = 2000us; No. of flashes = 100; No. of flashes for 2nd detector = 100; Calculation: "Ratio Ch1/Ch2"

Sequence of Tyrosine-protein phosphatase non-receptor type substrate 1 (Homo sapiens) + Leukocyte surface antigen CD47 (Homo sapiens) (P78324 whole entry, looked up): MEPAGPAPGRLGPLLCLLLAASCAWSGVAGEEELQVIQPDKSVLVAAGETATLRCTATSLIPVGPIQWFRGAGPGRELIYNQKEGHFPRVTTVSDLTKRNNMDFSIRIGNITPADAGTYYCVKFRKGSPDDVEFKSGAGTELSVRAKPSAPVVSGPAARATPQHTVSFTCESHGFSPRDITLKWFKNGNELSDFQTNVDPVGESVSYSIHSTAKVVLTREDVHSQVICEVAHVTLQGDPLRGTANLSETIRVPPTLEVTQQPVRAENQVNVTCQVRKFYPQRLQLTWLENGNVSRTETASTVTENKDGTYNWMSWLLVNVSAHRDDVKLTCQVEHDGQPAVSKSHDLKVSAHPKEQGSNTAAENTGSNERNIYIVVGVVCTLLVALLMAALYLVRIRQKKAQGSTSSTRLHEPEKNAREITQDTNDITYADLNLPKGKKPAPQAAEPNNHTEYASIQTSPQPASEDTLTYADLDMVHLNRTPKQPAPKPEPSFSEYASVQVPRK
Sequence of Tyrosine-protein phosphatase non-receptor type substrate 1 (Homo sapiens) + Leukocyte surface antigen CD47 (Homo sapiens) (Q08722 whole entry, looked up): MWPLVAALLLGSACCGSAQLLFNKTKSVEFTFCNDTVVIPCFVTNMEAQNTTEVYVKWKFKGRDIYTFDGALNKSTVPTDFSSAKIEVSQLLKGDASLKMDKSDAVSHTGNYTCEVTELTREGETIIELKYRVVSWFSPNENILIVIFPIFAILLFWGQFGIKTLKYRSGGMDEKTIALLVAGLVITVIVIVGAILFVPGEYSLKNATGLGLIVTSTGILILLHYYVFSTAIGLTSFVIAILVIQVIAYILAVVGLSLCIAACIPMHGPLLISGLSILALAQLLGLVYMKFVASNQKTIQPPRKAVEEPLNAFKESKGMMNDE

SMILES | activity change, negative = inhibition | outcome
C[C@@H]1O[C@@H](O[C@H]2C[C@@H](O)[C@]3(CO)[C@H]4[C@H](O)C[C@]5(C)[C@@H](C6=CC(=O)OC6)CC[C@]5(O)[C@@H]4CC[C@]3(O)C2)[C@H](O)[C@H](O)[C@H]1O | 0.308% (inactive) | 
CC(=O)[C@H]1CC[C@H]2[C@@H]3CC[C@H]4C[C@H](O)CC[C@]4(C)[C@H]3C(=O)C[C@]12C | 0.659% (inactive) | 
CC(CCc1ccccc1)NC(C)C(O)c1ccc(O)cc1 (stereo unspecified) | 0.61% (inactive) | 
CC(O)(CS(=O)(=O)c1ccc(F)cc1)C(=O)Nc1ccc(C#N)c(C(F)(F)F)c1 (stereo unspecified) | 0.0879% (inactive) | 
NN=C(N)N |  | inactive
COC[C@H]1OC(=O)c2coc3c2[C@@]1(C)C1=C(C3=O)C2CCC(=O)[C@@]2(C)C[C@H]1OC(C)=O (stereo partly specified) | 0.264% (inactive) | 
CCC1(C2=NCCN2)Cc2ccccc2O1 (stereo unspecified) | 0.275% (inactive) | 
Cn1c(CCCC(=O)O)nc2cc(N(CCCl)CCCl)ccc21 | 0.879% (inactive) | 
NCC1(CC(=O)O)CCCCC1 | 0.0879% (inactive) | 
CNCC(O)c1ccc(O)cc1 (stereo unspecified) | 1.01% (inactive) | 
Cc1ccc(S(=O)(=O)N[C@@H](CCCCN)C(=O)CCl)cc1 | 1.36% (inactive) | 
CCCN1CCC[C@@H]2Cc3[nH]ncc3C[C@H]21 |  | inactive
NCC(O)c1ccc(O)cc1 (stereo unspecified) | -0.704% (inactive) | 
Cc1ncc(CNC(=O)N(CCCl)N=O)c(N)n1 | 1.42% (inactive) | 
C=C(C)[C@H]1Cc2c(ccc3c2O[C@@H]2COc4cc(OC)c(OC)cc4[C@@H]2C3=O)O1 | -0.854% (inactive) | 
NCC(CC(=O)O)c1ccc(Cl)cc1 (stereo unspecified) | 1.23% (inactive) | 

SMILES | activity change, negative = inhibition | outcome
CC(=O)[C@H]1CC[C@H]2[C@@H]3CC[C@H]4C[C@](C)(O)CC[C@]4(C)[C@H]3CC[C@]12C | 0.0184% (inactive) | 
O=C1NCN(c2ccccc2)C12CCN(CC1COc3ccccc3O1)CC2 (stereo unspecified) | 1.06% (inactive) | 
CN1C[C@H](CNC(=O)OCc2ccccc2)C[C@@H]2c3cccc4c3c(cn4C)C[C@H]21 | 0.355% (inactive) | 
N#CC(C#N)=Cc1ccc(O)c(O)c1 | 1.03% (inactive) | 
COc1ccccc1N1CCNCC1 | 0.101% (inactive) | 
c1ccc2c(c1)OCC(C1=NCCN1)O2 (stereo unspecified) | 0.159% (inactive) | 
Fc1ccc(C(OCCN2CCN(CCCc3ccccc3)CC2)c2ccc(F)cc2)cc1 | 1.06% (inactive) | 
Cc1cccc(C)c1NC(=O)CN1CCCC1=O | -0.0281% (inactive) | 
c1ccc(C2CC2)c(OCC2=NCCN2)c1 | 0.346% (inactive) | 
Cc1cccc(C)c1NC1=NCCCS1 | 0.176% (inactive) | 
O=c1[nH]c2ccccc2n1CCCN1CCC(n2c(=O)[nH]c3cc(Cl)ccc32)CC1 | 1.93% (inactive) | 
CC(C)=CCOc1c2occc2cc2ccc(=O)oc12 | 0.747% (inactive) | 
CCCN1CCC[C@@H]2Cc3nc(N)ncc3C[C@H]21 | 0.352% (inactive) | 
Nc1ccncc1 | 0.195% (inactive) | 
O=c1[nH]c2ccccc2n1C1CCN(CCCC(c2ccc(F)cc2)c2ccc(F)cc2)CC1 | -0.659% (inactive) | 

Reference: PubChem BioAssay (NCATS)
